HT1080 IDH1KD tx: HT-1080 IDH1 knockdown cell toxicity (counter line). HT-1080 IDH1 knockdown viability, ATP luminescence, 48 h. Potency, µM (series often up to 46.1 µM), usual class: cytotoxic. actives 2% (n = 360,000)
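Viability of IDH1-knockdown HT-1080 fibrosarcoma cells was assessed by CellTiter-Glo after 48 h at 37 °C with titrated compound; concentration-effect curves were classified by fit quality and response size.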
SW480 rerep: DNA re-replication induction in SW480 cells; SW480 DNA re-replication, Hoechst DNA content imaging, 48 h; Potency, µM (series often up to 46.1 µM), most hits filed as activators; actives 1.8% (n = 340,000); AID 624297; also: nearly all actives have a fitted effect of over 55% in size
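Quantitative HTS format with DMSO vehicle controls; 48 hr drug incubation at 37 C, then 40 min Hoechst staining and scanning imager measurement at 405 nm excitation.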
HT1080-NT tox: kills 2HG-producing HT-1080-NT fibrosarcoma cells; HT-1080-NT fibrosarcoma viability, CellTiter-Glo ATP luminescence, 48 h; Potency, µM (top dose mostly 46.1 µM), hits mostly cytotoxic; actives 1.6% (n = 360,000); AID 686970;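 also: NT is the 2HG producing partner of a matched IDH1 knockdown line; nearly all actives have a fitted effect of over 55% in size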
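Viability of the 2HG-overproducing fibrosarcoma line after 48 hours of compound exposure at 37 degrees C was determined by luminescence with CellTiter-Glo, and concentration-effect curves were then fitted and categorized.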
MCF10A rereplic: inducers of DNA re-replication in MCF 10A breast cells; MCF 10A DNA re-replication, Hoechst nuclear intensity, 48 h; Potency, µM (highest dose often 46.1 µM), most hits filed as activators; actives 2.9% (n = 350,000); AID 624296; also: nearly all actives have a fitted effect of over 50% in size
KB-3-1 tox: KB-3-1 parental cell cytotoxicity | actives 1.4% (n = 400,000) | AID 1347075 | KB-3-1 viability, CellTiter-Glo ATP luminescence, 72 h | Potency, µM (titrated, usually from 46.1 µM), usual class: cytotoxic; also: nearly all actives have a fitted effect of over 60% in size
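Parental KB-3-1 viability, qHTS format: 72 h compound exposure, 37 °C; CellTiter-Glo; media-only wells and DMSO plates as controls; concentration-effect fits on corrected data.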
KB-V1 MDR tox: KB-V1 MDR subline cytotoxicity | KB-V1 MDR cells viability, CellTiter-Glo, 72 h | Potency, µM (top dose mostly 46.1 µM), usual class: cytotoxic | actives 3.4% (n = 400,000); also: nearly all actives have a fitted effect of over 60% in size
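Potencies derive from concentration-effect curves fitted to normalized luminescence (CellTiter-Glo) of KB-V1 cells treated for 72 h at 37 degrees C in phenol-red-free DMEM containing 10% FBS.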
Numbers stand for hits; 0 = inactive; ? = inconclusive; - = no result shown; ! = a repeat was not active; [ ] = remark or other dose. The list is not random: actives were taken first. Their share in the collection is about 7.9%. Calls follow the shape of the dose curve; as a rule, active = well fitted curve in the direction sought with a large enough effect; inconclusive = small, poorly fitted or top-dose-only effect, or another doubt; inactive = no such curve, though single readings can be large; an effect the other way counts as inactive or inconclusive.

SMILES	HT1080 IDH1KD tx	SW480 rerep	HT1080-NT tox	MCF10A rereplic	KB-3-1 tox	KB-V1 MDR tox
Cc1cc(C)c2ccc3c(C)c(C)nc3c2[nH]1	?	?	?	21µM	?	16µM
CCn1c(SCC(=O)N2CCCCC2C)nc2ccsc2c1=O (stereo not given)	0	0	0	0	0	0
N/C(=N\OC(=O)c1ccccc1)c1ccn[nH]1	0	0	0	0	0	0
O=C(CCl)N(c1ccccc1)c1ccccc1	5.17µM	0	6.51µM	?	?	?
CCOC(=O)C1=C(c2ccccc2)NC(=S)NC1c1cccc([N+](=O)[O-])c1 (stereo not given)	0	0	0	0	0	15µM
COc1ccc(OC)c(S(=O)(=O)Nc2ccc3c(c2)OCCO3)c1	0	-	0	-	0	0
COc1cc(/C=N\Nc2nncn2N)ccc1OC(C)=O	?	?	?	?	0	0
COc1cccc(CN(C)C(=O)c2cc(S(=O)(=O)NCc3ccccc3)ccc2C)c1OC	0	0	0	0	0	18.4µM
COc1cccc(-n2c(C)cc(/C=C3\C(=N)N4N=C(CC(=O)N5CCOCC5)SC4=NC3=O)c2C)c1	0	0	0	0	0	0
COc1ccc(/C=C/c2onc(C)c2S(=O)(=O)N2CCC(C(=O)N3CCC(C)CC3)CC2)cc1	0	0	0	?	21µM!	0
CCOc1ccc(N2CC(C(=O)NCCc3ccc(F)cc3)CC2=O)cc1 (stereo not given)	0	0	0	0	0	0
CCn1nc(C)cc1C(=O)Sc1cccc(Br)c1	20.6µM	0	13µM	?	0	0
COc1ccccc1/C=N/NC(=O)c1nnn(-c2nonc2N)c1-c1cccs1	0	23.1µM	0	0	0	0
Cc1ccc(N(C(=O)CNC(=O)c2ccco2)C(C(=O)NC2CCCCC2)c2cccnc2)cc1 (stereo not given)	0	0	0	0	0	?
CC(C)(C)c1ccc(/C=C/C(=O)Nc2ccncc2)cc1	?	?	?	?	0	?
Cc1cccc(N(C(=O)c2nsc(Cl)c2Cl)C(C(=O)NC2CCCC2)c2ccc(O)cc2)c1C (stereo not given)	0	?	0	0	?	20.6µM
COc1cc(C2c3cc4c(cc3C3OC(=O)C2C3CO)OCO4)cc(OC)c1OC (stereo not given)	0.0164µM	-	0.0103µM	-	?	0.206µM
Cc1ccccc1-c1nnc(SC(C)C(=O)NC2CCCC2)o1 (stereo not given)	0	0	0	0	0	21µM
Cc1ccc(SCC(=O)OCC(=O)N(CC(C)C)C2CCS(=O)(=O)C2)cc1C (stereo not given)	0	0	0	0	0	0
Cc1nc2ccccc2n1CC(=O)N/N=C\C=C\c1ccccc1	0	0	0	0	0	20.6µM
COc1cc(C(=O)Nc2ccccc2C2COC(=O)C2=N)cc(OC)c1OC (stereo not given)	0	0	0	0	0	12µM
Cc1ccc(C)c(N2CCN(C(=O)C3CCCCN3S(=O)(=O)c3ccc(F)cc3)CC2)c1 (stereo not given)	0	0	0	0	?	2.59µM
CCn1ccc2c(OCC(=O)Nc3ccc(C(C)=O)cc3)cccc2c1=O	-	-	-	-	0	0
O=C(Nc1cc(S(=O)(=O)N2CCOCC2)ccc1N1CCOCC1)c1ccccc1Cl	0	0	0	0	0	0
Cc1ccc2c(c1)[C@H]1[C@H](CO2)[C@H](c2ccccc2)[C@]2(C)C(=O)Nc3ccc(Br)cc3C(=O)N12	?	?	0	0	0	0
SMILES	HT1080 IDH1KD tx	SW480 rerep	HT1080-NT tox	MCF10A rereplic	KB-3-1 tox	KB-V1 MDR tox
CCN(CC)N=Nc1ccc(S(=O)(=O)Nc2nc(C)cc(C)n2)cc1	0	0	0	0	0	?
COc1cc(/C=C/C(=O)NCCn2c(C)cc3ccccc32)cc(OC)c1OC	0	0	0	0	?	?
Cc1cccc(Nc2cc(C)nc3ccccc23)c1	0	0	0	0	0	0
Cc1ccc(NC(=O)C(Cc2ccccc2)NC(=O)OCc2ccccc2)cc1C (stereo not given)	0	0	0	0	0	5.8µM
CN(C)CCNc1cc(N2CCN(C)CC2)ncn1	-	-	-	-	0	0
Cc1ccc(C)c(OCc2cc(C(=O)N3CCOCC3)no2)c1	0	0	0	18µM	0	0
Cc1cc(C(=O)Nc2c(C)nn(Cc3ccc(F)cc3)c2C)no1	-	-	-	-	0	?
COc1ccc(C2=NS(=O)(=O)N(C)C(C(=O)NCc3ccc4c(c3)OCO4)=C2)cc1OC	0	0	0	0	0	0
Nc1nc2ccccc2cc1C(=O)NCc1cccs1	0	-	0	-	0	16µM
Cc1cc(Nc2ccccc2)c2c([N+](=O)[O-])c(C)cc(C)c2n1	0	0	0	0	?	21µM
O=C(O)c1ccccc1C(=O)OC1CCCC2CCCC21 (stereo not given)	0	0	0	0	0	0
C=CCn1c(N)c(C(=O)NCC2CCCO2)c2nc3ccccc3nc21 (stereo not given)	0	9.2µM	?	0	0	?
C/C(=N\Nc1ccc([N+](=O)[O-])cc1)c1ccc(O)cc1	?	23µM	?	15µM	0	0
Cn1c(=N)n(CC(=O)c2ccc(Br)s2)c2ccccc21	?	0	25.9µM	0	?	?
C=CCN(c1ccccc1)S(=O)(=O)c1cccc(C(=O)NCc2ccco2)c1	?	0	?	0	0	18µM
COc1cccc(NC(=O)C(C)Sc2nnc(C3CC3)n2C2CC2)c1 (stereo not given)	0	0	0[9.24 µM]	0	0	0
O=C(NC(=O)c1c(F)cccc1F)Nc1cccc(Oc2ncc(Cl)cn2)c1	0	0	0	0	?	?
O=[N+]([O-])c1ccc(O)c(C2CCCCC2)c1	16µM	?	15µM	?	?	?
COC1=CC(=O)c2c(ccc3ncnc(N)c23)C1=O	2.9µM	?	4.1µM	0	2.1µM	1.8µM
CC1CCC/C(=C(\C#N)c2nc(-c3cc4ccccc4oc3=O)cs2)C1 (stereo not given)	0	0	0	0	?	8.2µM
Cc1cccc2c1NC(=O)C21N2CCCC2C(C(=O)c2ccc3ccccc3c2)C12C(=O)Nc1ccccc12 (stereo not given)	0	?	0	?	?	0
O=C1c2cccnc2-c2ncccc21	0	0	0	0	0	0
Cc1ccnc(NC(=S)NC(=O)c2cncc(Br)c2)c1	0	0	0	0	0	0
COc1ccc2oc(C(=O)c3ccccc3)c(N)c2c1	0	?	0	15µM	0	0
COc1ccc2c(=O)c3c(=O)n(Cc4ccco4)c(-c4cc(OC)c(OC)c(OC)c4)nc3oc2c1	0	0	0	?	0	0
CC1CCCN(C(C(=O)NC2CCCCC2)c2cc3c(cc2[N+](=O)[O-])OCO3)C1 (stereo not given)	0	0	0	0	?	8.2µM
Cc1[nH]c2ccccc2c1/C=N/NC(N)=S	0	0	0	0	0	0

Screening results deposited in PubChem BioAssay by National Center for Advancing Translational Sciences (NCATS).
